Compounds with a hit are over-represented: about 0.92% of the library has one in this group of screens.
CIT2 TOR yeast: modulators of TOR pathway CIT2-GFP in S. cerevisiae | S. cerevisiae CIT2-GFP strain, flow cytometry, 3 h; 100 means same as DMSO wells | GFP response vs DMSO, % at 10 µM | 0.065% of 320,000 active;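 active = GFP response relative to DMSO above a set limit, near the screen mean plus 3 SD, cut at about 150% in these data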;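 note: ratio of well median GFP fluorescence to mean of DMSO wells on the plate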
MEP2 TOR yeast: modulators of TOR pathway MEP2-GFP in S. cerevisiae. AID 2016. 0.51% of 330,000 active. GFP response vs DMSO, % at 10 µM. S. cerevisiae MEP2-GFP strain, flow cytometry GFP, 3 h; 100% = DMSO control level;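 active = GFP response versus DMSO above a set limit, roughly screen mean plus 3 SD, cut at about 180% in these data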;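 note: median GFP fluorescence of the barcode-gated MEP2-GFP cells per well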
AGP1 TOR yeast: alters AGP1-GFP fluorescence in TOR pathway yeast screen | 0.02% of 320,000 active | GFP response vs DMSO, % at 10 µM | AID 2066 | S. cerevisiae AGP1-GFP multiplex flow cytometry, 3 h; GFP as percent of DMSO wells;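 active = GFP response relative to DMSO above a set limit, near screen average plus 3 SD, cut at about 150% in these data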;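 note: median GFP channel fluorescence of the gated AGP1 strain per well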
RPL19A-GFP yeast: alters RPL19A-GFP fluorescence in TOR pathway yeast screen; S. cerevisiae RPL19A-GFP strain, flow cytometry, 3 h; active compounds read low; 0.3% of 330,000 active; AID 2025; percent response vs DMSO, % at 10 µM;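 active = percent response vs DMSO below 50%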;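 note: median channel GFP fluorescence of the barcoded RPL19A-GFP strain; lower means less RPL19A-GFP as with rapamycin TOR inhibition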
LAP4-GFP MLPCN: alters LAP4-GFP fluorescence in TOR pathway yeast screen; S. cerevisiae LAP4-GFP multiplex, flow cytometry GFP, 3 h; median GFP as percent of DMSO wells; GFP response vs DMSO, % at 10 µM; 0.34% of 320,000 active; AID 2023;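 active = GFP response vs DMSO above a set limit, about the screen mean plus 3 SD, cut at about 150% in these data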
LAP4-GFP pick2: yeast LAP4-GFP modulation, second cherry pick. shares compounds with LAP4-GFP MLPCN. S. cerevisiae LAP4-GFP strain, flow cytometry GFP, 3 h. GFP response vs DMSO, % at 10 µM. 20% of 590 active. AID 2621;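 active = GFP signal as percent of the solvent control above about 150%, meaning raised reporter expression, limit read from the data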
MEP2 cherry2: reconfirmed MEP2-GFP TOR pathway modulator in yeast; AID 2622; GFP response vs DMSO, % at 10 µM; S. cerevisiae MEP2-GFP strain, flow cytometry GFP, 3 h; shares compounds with LAP4-GFP MLPCN; 10% of 590 active;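 active = GFP signal above 150% of the solvent control wells, that is a rise of more than half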;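 note: median channel GFP fluorescence of all gated yeast cells per well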
RPL19A GFP CP2: reconfirmed modulator of RPL19A-GFP TOR reporter in yeast. GFP response vs DMSO, % at 10 µM. S. cerevisiae RPL19A-GFP strain, flow cytometry GFP, 3 h; active compounds read low; 100% means same as DMSO wells. 3% of 590 active. shares compounds with LAP4-GFP MLPCN. AID 2623;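 active = under 65% GFP response relative to DMSO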;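 note: median GFP channel fluorescence per well over the all cells gate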
CIT2 GFP CP2: yeast CIT2-GFP TOR reporter modulation, second cherry pick. GFP response vs DMSO, % at 10 µM. AID 2624. S. cerevisiae CIT2-GFP strain, flow cytometry GFP, 3 h; DMSO control wells read 100%. 8% of 590 active. shares compounds with LAP4-GFP MLPCN;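 active = GFP response vs DMSO above about 150%, limit read from the data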;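 note: median green fluorescence per well over all gated yeast cells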
AGP1 GFP CP2: yeast AGP1-GFP TOR reporter modulation, second cherry pick; shares compounds with LAP4-GFP MLPCN; 590 tested, under 10 active; percent response vs DMSO, % at 10 µM; S. cerevisiae AGP1-GFP strain, flow cytometry GFP, 3 h;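 active = over 150 percent of DMSO response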;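 note: median GFP channel fluorescence over all cells without mother daughter split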
Yeast autofluor: compound is autofluorescent in yeast s288c cells. fluorescence change (kMESF span) at 33 µM. 610 tested, under 10 active. shares compounds with LAP4-GFP MLPCN. AID 2757. S. cerevisiae s288c, 520 nm autofluorescence, flow cytometry, 3 h; active compounds read high; zero means same as solvent-only cells;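 active = fluorescence span over the dose series, or activity score, above about 33, limit read from the data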
Yeast autofl DR: TOR screen hit shows autofluorescence in yeast s288c; shares compounds with LAP4-GFP MLPCN; S. cerevisiae s288c parental, compound autofluorescence, flow cytometry, 3 h; fluorescence change (span) at 33 µM; 110 tested, under 10 active; AID 488829;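 active = fluorescence change span, or the activity score built from it, above 25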
TORC1 bypass gr: wildtype yeast growth loss with TORC1 bypass cells unaffected. shares compounds with LAP4-GFP MLPCN. S. cerevisiae BY4741 spot growth rating, 48-72 h; active compounds read low. growth rating (0-3) at 30 µM. 120 tested, under 10 active. AID 504456;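 active = growth rating at most 1 for wild type yeast while the TORC1 bypass strain still grows fully, rated 3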
Of the large screens only hits and unclear results are named; the others gave an inactive call (follow-up assays come after a bar, where shown).

Cc1cc2c(C)nc3ccccc3c2o1	none | LAP4-GFP pick2 inactive | MEP2 cherry2 inactive | RPL19A GFP CP2 inactive | CIT2 GFP CP2 inactive | AGP1 GFP CP2 inactive
Cc1cc(C)c(S(=O)(=O)c2ccccc2C)c(OCCN(C)C)n1	none
Oc1c(C(Nc2cccc(C(F)(F)F)c2)c2ccncc2)ccc2cccnc12 (stereo unspecified)	LAP4-GFP MLPCN 170.0 | Yeast autofluor inactive
COc1cc(NC(=O)c2ccc(C)cc2)ccc1NC(=O)c1cc2ccccc2o1	none | Yeast autofluor inactive
COc1ccc(S(=O)(=O)Nc2ccc(-n3cnnn3)cc2)cc1[N+](=O)[O-]	none
O=c1ccc(-c2ccccc2)nn1Cc1ccccc1	none
Cc1ccc2nc(N3CCN(C(=O)c4ccco4)CC3)c3nncn3c2c1	none
Clc1cc(Cl)cc(Nc2cc(Oc3cccc(Cl)c3)nc(NCc3ccccc3)n2)c1	none (no result: CIT2 TOR yeast, MEP2 TOR yeast, AGP1 TOR yeast, RPL19A-GFP yeast, LAP4-GFP MLPCN) | Yeast autofl DR inactive | TORC1 bypass gr inactive
Cc1nn(C)c(C)c1N1C(=O)c2cccc3c(Br)ccc(c23)C1=O	none | Yeast autofluor inactive
CC(=O)C1=C(O)C(=O)N(c2ccc(Br)cc2)C1c1ccc(Br)cc1 (stereo unspecified)	none
Cc1ccc(C)c(N2CCN(c3ccc4cc(S(=O)(=O)N5CCCCC5)ccc4n3)CC2)c1	none
COc1cccc(OC)c1C(=O)NC(=S)NNC(=O)[C@H]1C[C@@H]1c1ccccc1	none
O=C(Oc1c(Cl)cc(Cl)c2cccnc12)c1cccs1	LAP4-GFP MLPCN 222 | LAP4-GFP pick2 201 | MEP2 cherry2 inactive | RPL19A GFP CP2 inactive | CIT2 GFP CP2 inactive | AGP1 GFP CP2 inactive | Yeast autofluor inactive
Nc1nc(NCc2ccco2)nc(Nc2cccc(F)c2)c1[N+](=O)[O-]	none | Yeast autofl DR inactive | TORC1 bypass gr inactive
CC(NC(=O)CCN1C(=O)c2ccccc2C1=O)c1ccccc1 (stereo unspecified)	none
COc1cccc(C(=O)Nc2nnc(-c3ccc(Cl)cc3)o2)c1	LAP4-GFP MLPCN 155.1 | LAP4-GFP pick2 208.7 | MEP2 cherry2 inactive | RPL19A GFP CP2 inactive | CIT2 GFP CP2 inactive | AGP1 GFP CP2 inactive | Yeast autofluor inactive
c1ccc(CCNc2nc(-c3ccncc3)cs2)cc1	none
Cc1cc(Nc2cc(-c3ccccc3)nc(NCc3ccccc3)n2)n[nH]1	none (no result: CIT2 TOR yeast, MEP2 TOR yeast, AGP1 TOR yeast, RPL19A-GFP yeast, LAP4-GFP MLPCN) | TORC1 bypass gr inactive
COc1ccccc1[C@@]1(C)ON(c2ccccc2C(F)(F)F)C1=O	LAP4-GFP MLPCN 155 | LAP4-GFP pick2 inactive | MEP2 cherry2 inactive | RPL19A GFP CP2 inactive | CIT2 GFP CP2 inactive | AGP1 GFP CP2 inactive | Yeast autofluor inactive
COc1ccc(OC)c(NC(=O)COC(=O)CCCN=C2NS(=O)(=O)c3ccccc32)c1	LAP4-GFP MLPCN 163 | LAP4-GFP pick2 inactive | MEP2 cherry2 inactive | RPL19A GFP CP2 inactive | CIT2 GFP CP2 inactive | AGP1 GFP CP2 inactive
O=Cc1cn(-c2ccccc2)nc1-c1ccccc1	none

Screens: PubChem, NMMLSC
